Test results published in the supplement of paper PMC6897291.

How the values were obtained:
[1] = tested on: U-2932; test: growth inhibition by drug alone (1 - RLU/untreated control) (fraction); higher = stronger inhibition; settings: 177Lu-lilotomab satetraxetan 0 ug/ml
In short: (§1)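 RIVA or U-2932 cells, untreated or pretreated 18 h with a radiolabelled anti-CD37 antibody conjugate (~600 MBq/mg; 0.5 µg/ml RIVA, 1 µg/ml U-2932), were washed and seeded at 3,000 cells/well on plates pre-printed with the Selleck Cambridge Cancer Compound library. Doses were 10/100 nM (RIVA) or 10/1,000 nM (U-2932). RealTime-Glo luminescence was read daily from day 3 after 1 h at 37°C. Growth inhibition is 1 − RLU/mean of 48 untreated no-drug wells per plate.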

[2] = tested on: RIVA; test: as above; settings: 177Lu-lilotomab satetraxetan 0 ug/ml
In short: as §1

[3] = tested on: U-2932; test: growth inhibition by drug plus 177Lu-lilotomab satetraxetan (1 - RLU/untreated control) (fraction); higher = stronger inhibition; settings: 177Lu-lilotomab satetraxetan 1 ug/ml
In short: as §1

[4] = tested on: RIVA; test: as above; settings: 177Lu-lilotomab satetraxetan 0.5 ug/ml
In short: as §1

CC[C@H](Nc1ncnc2[nH]cnc12)c1nc2cccc(F)c2c(=O)n1-c1ccccc1
growth inhibition by drug alone ([1]; 10 nM, time (day): 3): -0.00827
growth inhibition by drug alone ([1]; 10 nM, time (day): 4): -0.000402
growth inhibition by drug alone ([1]; 10 nM, time (day): 5): -0.0211
growth inhibition by drug alone ([1]; 10 nM, time (day): 6): 0.0544
growth inhibition by drug alone ([1]; 1000 nM, time (day): 3): 0.567
growth inhibition by drug alone ([1]; 1000 nM, time (day): 4): 0.374
growth inhibition by drug alone ([1]; 1000 nM, time (day): 5): 0.289
growth inhibition by drug alone ([1]; 1000 nM, time (day): 6): 0.263
growth inhibition by drug alone ([2]; 10 nM, time (day): 3): -0.102
growth inhibition by drug alone ([2]; 10 nM, time (day): 4): -0.203
growth inhibition by drug alone ([2]; 10 nM, time (day): 5): -0.182
growth inhibition by drug alone ([2]; 10 nM, time (day): 6): -0.255
growth inhibition by drug alone ([2]; 100 nM, time (day): 3): 0.424
growth inhibition by drug alone ([2]; 100 nM, time (day): 4): 0.204
growth inhibition by drug alone ([2]; 100 nM, time (day): 5): 0.175
growth inhibition by drug alone ([2]; 100 nM, time (day): 6): 0.0639
growth inhibition by drug plus 177Lu-lilotomab satetraxetan ([3]; 10 nM, time (day): 3): -0.0906
growth inhibition by drug plus 177Lu-lilotomab satetraxetan ([3]; 10 nM, time (day): 4): -0.0707
growth inhibition by drug plus 177Lu-lilotomab satetraxetan ([3]; 10 nM, time (day): 5): -0.0592
growth inhibition by drug plus 177Lu-lilotomab satetraxetan ([3]; 10 nM, time (day): 6): 0.0112
growth inhibition by drug plus 177Lu-lilotomab satetraxetan ([3]; 1000 nM, time (day): 3): 0.507
growth inhibition by drug plus 177Lu-lilotomab satetraxetan ([3]; 1000 nM, time (day): 4): 0.287
growth inhibition by drug plus 177Lu-lilotomab satetraxetan ([3]; 1000 nM, time (day): 5): 0.217
growth inhibition by drug plus 177Lu-lilotomab satetraxetan ([3]; 1000 nM, time (day): 6): 0.234
growth inhibition by drug plus 177Lu-lilotomab satetraxetan ([4]; 10 nM, time (day): 3): 0.367
growth inhibition by drug plus 177Lu-lilotomab satetraxetan ([4]; 10 nM, time (day): 4): 0.448
growth inhibition by drug plus 177Lu-lilotomab satetraxetan ([4]; 10 nM, time (day): 5): 0.484
growth inhibition by drug plus 177Lu-lilotomab satetraxetan ([4]; 10 nM, time (day): 6): 0.5
growth inhibition by drug plus 177Lu-lilotomab satetraxetan ([4]; 100 nM, time (day): 3): 0.575
growth inhibition by drug plus 177Lu-lilotomab satetraxetan ([4]; 100 nM, time (day): 4): 0.541
growth inhibition by drug plus 177Lu-lilotomab satetraxetan ([4]; 100 nM, time (day): 5): 0.554
growth inhibition by drug plus 177Lu-lilotomab satetraxetan ([4]; 100 nM, time (day): 6): 0.546

CC(C)C[C@H](NC(=O)[C@@H](O)[C@H](N)Cc1ccccc1)C(=O)O [Ubenimex (Bestatin)]
growth inhibition by drug alone ([1]; 10 nM, time (day): 3): 0.0863
growth inhibition by drug alone ([1]; 10 nM, time (day): 4): 0.0556
growth inhibition by drug alone ([1]; 10 nM, time (day): 5): -0.0551
growth inhibition by drug alone ([1]; 10 nM, time (day): 6): -0.108
growth inhibition by drug alone ([1]; 1000 nM, time (day): 3): -0.043
growth inhibition by drug alone ([1]; 1000 nM, time (day): 4): -0.0237
growth inhibition by drug alone ([1]; 1000 nM, time (day): 5): -0.0577
growth inhibition by drug alone ([1]; 1000 nM, time (day): 6): -0.0906
growth inhibition by drug alone ([2]; 10 nM, time (day): 3): 0.135
growth inhibition by drug alone ([2]; 10 nM, time (day): 4): 0.0658
growth inhibition by drug alone ([2]; 10 nM, time (day): 5): -0.0244
growth inhibition by drug alone ([2]; 10 nM, time (day): 6): -0.181
growth inhibition by drug alone ([2]; 100 nM, time (day): 3): 0.0407
growth inhibition by drug alone ([2]; 100 nM, time (day): 4): 0.0221
growth inhibition by drug alone ([2]; 100 nM, time (day): 5): 0.00426
growth inhibition by drug alone ([2]; 100 nM, time (day): 6): -0.114
growth inhibition by drug plus 177Lu-lilotomab satetraxetan ([3]; 10 nM, time (day): 3): 0.0135
growth inhibition by drug plus 177Lu-lilotomab satetraxetan ([3]; 10 nM, time (day): 4): 0.0451
growth inhibition by drug plus 177Lu-lilotomab satetraxetan ([3]; 10 nM, time (day): 5): 0.0835
growth inhibition by drug plus 177Lu-lilotomab satetraxetan ([3]; 10 nM, time (day): 6): 0.192
growth inhibition by drug plus 177Lu-lilotomab satetraxetan ([3]; 1000 nM, time (day): 3): -0.112
growth inhibition by drug plus 177Lu-lilotomab satetraxetan ([3]; 1000 nM, time (day): 4): -0.0121
growth inhibition by drug plus 177Lu-lilotomab satetraxetan ([3]; 1000 nM, time (day): 5): -0.00508
growth inhibition by drug plus 177Lu-lilotomab satetraxetan ([3]; 1000 nM, time (day): 6): 0.0506
growth inhibition by drug plus 177Lu-lilotomab satetraxetan ([4]; 10 nM, time (day): 3): 0.428
growth inhibition by drug plus 177Lu-lilotomab satetraxetan ([4]; 10 nM, time (day): 4): 0.535
growth inhibition by drug plus 177Lu-lilotomab satetraxetan ([4]; 10 nM, time (day): 5): 0.552
growth inhibition by drug plus 177Lu-lilotomab satetraxetan ([4]; 10 nM, time (day): 6): 0.573
growth inhibition by drug plus 177Lu-lilotomab satetraxetan ([4]; 100 nM, time (day): 3): 0.504
growth inhibition by drug plus 177Lu-lilotomab satetraxetan ([4]; 100 nM, time (day): 4): 0.54
growth inhibition by drug plus 177Lu-lilotomab satetraxetan ([4]; 100 nM, time (day): 5): 0.554
growth inhibition by drug plus 177Lu-lilotomab satetraxetan ([4]; 100 nM, time (day): 6): 0.541

CCN(CC)CCCCNc1ncc2cc(-c3cc(OC)cc(OC)c3)c(NC(=O)NC(C)(C)C)nc2n1
growth inhibition by drug alone ([1]; 10 nM, time (day): 3): -0.118
growth inhibition by drug alone ([1]; 10 nM, time (day): 4): -0.118
growth inhibition by drug alone ([1]; 10 nM, time (day): 5): -0.0732
growth inhibition by drug alone ([1]; 10 nM, time (day): 6): -0.00128
growth inhibition by drug alone ([1]; 1000 nM, time (day): 3): -0.114
growth inhibition by drug alone ([1]; 1000 nM, time (day): 4): -0.0849
growth inhibition by drug alone ([1]; 1000 nM, time (day): 5): -0.071
growth inhibition by drug alone ([1]; 1000 nM, time (day): 6): 0.0716
growth inhibition by drug alone ([2]; 10 nM, time (day): 3): -0.21
growth inhibition by drug alone ([2]; 10 nM, time (day): 4): -0.246
growth inhibition by drug alone ([2]; 10 nM, time (day): 5): -0.227
growth inhibition by drug alone ([2]; 10 nM, time (day): 6): -0.211
growth inhibition by drug alone ([2]; 100 nM, time (day): 3): -0.356
growth inhibition by drug alone ([2]; 100 nM, time (day): 4): -0.38
growth inhibition by drug alone ([2]; 100 nM, time (day): 5): -0.379
growth inhibition by drug alone ([2]; 100 nM, time (day): 6): -0.398
growth inhibition by drug plus 177Lu-lilotomab satetraxetan ([3]; 10 nM, time (day): 3): -0.0428
growth inhibition by drug plus 177Lu-lilotomab satetraxetan ([3]; 10 nM, time (day): 4): 0.00417
growth inhibition by drug plus 177Lu-lilotomab satetraxetan ([3]; 10 nM, time (day): 5): 0.0568
growth inhibition by drug plus 177Lu-lilotomab satetraxetan ([3]; 10 nM, time (day): 6): 0.152
growth inhibition by drug plus 177Lu-lilotomab satetraxetan ([3]; 1000 nM, time (day): 3): -0.156
growth inhibition by drug plus 177Lu-lilotomab satetraxetan ([3]; 1000 nM, time (day): 4): -0.0951
growth inhibition by drug plus 177Lu-lilotomab satetraxetan ([3]; 1000 nM, time (day): 5): -0.0251
growth inhibition by drug plus 177Lu-lilotomab satetraxetan ([3]; 1000 nM, time (day): 6): 0.158
growth inhibition by drug plus 177Lu-lilotomab satetraxetan ([4]; 10 nM, time (day): 3): 0.539
growth inhibition by drug plus 177Lu-lilotomab satetraxetan ([4]; 10 nM, time (day): 4): 0.564
growth inhibition by drug plus 177Lu-lilotomab satetraxetan ([4]; 10 nM, time (day): 5): 0.587
growth inhibition by drug plus 177Lu-lilotomab satetraxetan ([4]; 10 nM, time (day): 6): 0.597
growth inhibition by drug plus 177Lu-lilotomab satetraxetan ([4]; 100 nM, time (day): 3): 0.393
growth inhibition by drug plus 177Lu-lilotomab satetraxetan ([4]; 100 nM, time (day): 4): 0.447
growth inhibition by drug plus 177Lu-lilotomab satetraxetan ([4]; 100 nM, time (day): 5): 0.445
growth inhibition by drug plus 177Lu-lilotomab satetraxetan ([4]; 100 nM, time (day): 6): 0.439

CNC(=O)c1cc(Oc2ccc(NC(=O)Nc3ccc(Cl)c(C(F)(F)F)c3)c(F)c2)ccn1 [Regorafenib (BAY 73-4506)]
growth inhibition by drug alone ([1]; 10 nM, time (day): 3): 0.146
growth inhibition by drug alone ([1]; 10 nM, time (day): 4): 0.0913
growth inhibition by drug alone ([1]; 10 nM, time (day): 5): 0.0627
growth inhibition by drug alone ([1]; 10 nM, time (day): 6): -0.0165
growth inhibition by drug alone ([1]; 1000 nM, time (day): 3): 0.26
growth inhibition by drug alone ([1]; 1000 nM, time (day): 4): 0.284
growth inhibition by drug alone ([1]; 1000 nM, time (day): 5): 0.302
growth inhibition by drug alone ([1]; 1000 nM, time (day): 6): 0.217
growth inhibition by drug alone ([2]; 10 nM, time (day): 3): 0.0302
growth inhibition by drug alone ([2]; 10 nM, time (day): 4): 0.118
growth inhibition by drug alone ([2]; 10 nM, time (day): 5): 0.0999
growth inhibition by drug alone ([2]; 10 nM, time (day): 6): 0.0537
growth inhibition by drug alone ([2]; 100 nM, time (day): 3): 0.189
growth inhibition by drug alone ([2]; 100 nM, time (day): 4): 0.262
growth inhibition by drug alone ([2]; 100 nM, time (day): 5): 0.302
growth inhibition by drug alone ([2]; 100 nM, time (day): 6): 0.293
growth inhibition by drug plus 177Lu-lilotomab satetraxetan ([3]; 10 nM, time (day): 3): 0.125
growth inhibition by drug plus 177Lu-lilotomab satetraxetan ([3]; 10 nM, time (day): 4): 0.179
growth inhibition by drug plus 177Lu-lilotomab satetraxetan ([3]; 10 nM, time (day): 5): 0.283
growth inhibition by drug plus 177Lu-lilotomab satetraxetan ([3]; 10 nM, time (day): 6): 0.319
growth inhibition by drug plus 177Lu-lilotomab satetraxetan ([3]; 1000 nM, time (day): 3): 0.269
growth inhibition by drug plus 177Lu-lilotomab satetraxetan ([3]; 1000 nM, time (day): 4): 0.291
growth inhibition by drug plus 177Lu-lilotomab satetraxetan ([3]; 1000 nM, time (day): 5): 0.39
growth inhibition by drug plus 177Lu-lilotomab satetraxetan ([3]; 1000 nM, time (day): 6): 0.48
growth inhibition by drug plus 177Lu-lilotomab satetraxetan ([4]; 10 nM, time (day): 3): 0.632
growth inhibition by drug plus 177Lu-lilotomab satetraxetan ([4]; 10 nM, time (day): 4): 0.688
growth inhibition by drug plus 177Lu-lilotomab satetraxetan ([4]; 10 nM, time (day): 5): 0.717
growth inhibition by drug plus 177Lu-lilotomab satetraxetan ([4]; 10 nM, time (day): 6): 0.733
growth inhibition by drug plus 177Lu-lilotomab satetraxetan ([4]; 100 nM, time (day): 3): 0.463
growth inhibition by drug plus 177Lu-lilotomab satetraxetan ([4]; 100 nM, time (day): 4): 0.581
growth inhibition by drug plus 177Lu-lilotomab satetraxetan ([4]; 100 nM, time (day): 5): 0.629
growth inhibition by drug plus 177Lu-lilotomab satetraxetan ([4]; 100 nM, time (day): 6): 0.644
